Test systems include HCT-15 colon; HT29 colon; SNB-75 CNS; SNB-19 CNS; U251 CNS; PC-3 prostate; SK-MEL-5 melanoma; UACC-62 melanoma; LOX IMVI melanoma; SK-MEL-28 melanoma; EKVX NSCLC; SN12C renal; UO-31 renal; TK-10 renal; ACHN renal; CAKI-1 renal; A498 renal; CCRF-CEM leukemia; MOLT-4 leukemia.
Common to all, as to experiment: NCI-60 one-dose screen, 48 h (100 = growth as untreated, 0 = no growth, -100 = all killed)
Common to all, as to conditions: 10 µM unless noted

The structures appear in SMILES notation. Compounds without any hit were thinned out: in the full panel of roughly 83,000, 20% have a hit.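 Cell lines were cultured in 96-well plates, exposed to a single compound concentration, and assessed for percent growth 48 hours later.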 A number with no mark means an inactive call. Activity calls are given as the source filed them. Rule for the calls: active = growth percent below 10; inactive = the rest.

These results are taken from PubChem BioAssay (NCI).

`Nc1nc(N)c2nc(-c3cccc(O)c3)c(-c3cccc(O)c3)nc2n1`: the growth in the test with HCT-15 colon is 92%; in the test on HT29 colon it was 68%; with SNB-75 CNS, 39.9%; with SNB-19 CNS, 70.8%; in the test with U251 CNS, 71.6%; in the test with PC-3 prostate, 76.6%. The growth with SK-MEL-5 melanoma is 89.1%; in the test with UACC-62 melanoma it was 83%; in the test on LOX IMVI melanoma it was 89.6%; with SK-MEL-28 melanoma, 85.2%; in the test with EKVX NSCLC, 82.2%; with SN12C renal, 51.4%. Further, the growth in the test with UO-31 renal is 65.9%; in the test on TK-10 renal it was 80.9%; in the test with ACHN renal it was 69.3%; with CAKI-1 renal it was 67.7%; in the test on A498 renal it was 74.9%; in the test with CCRF-CEM leukemia, 66.3%. Besides, the growth in the test on MOLT-4 leukemia is 90.6%.
As for `CNS(=O)(=O)Nc1nccc(Cc2c(C)c3ccc(Oc4ncccn4)cc3oc2=O)c1F`, the growth with HCT-15 colon was 63.7%; in the test with HT29 colon it was 10.4%; with SNB-75 CNS, 78.1%; in the test with SNB-19 CNS it was 63.7%; in the test on U251 CNS, 54.8%; with PC-3 prostate, 101%. The growth with SK-MEL-5 melanoma was 23.1%; in the test on UACC-62 melanoma it was 4.49% (active); in the test with LOX IMVI melanoma it was 25.6%; in the test on SK-MEL-28 melanoma, 8.61% (active); in the test with EKVX NSCLC, 55%; with SN12C renal, 73.1%. The growth is 53.8% with UO-31 renal; 34.1% in the test with TK-10 renal; 56.8% in the test on ACHN renal; 44.7% in the test with CAKI-1 renal; -17.2% (active) in the test on A498 renal; 84.4% in the test with CCRF-CEM leukemia. In the test on MOLT-4 leukemia, the growth is 76.2%.
Turning to `FC(F)(F)c1ccc(CNc2ccc(Cc3c[nH]c4ncc(Cl)cc34)cn2)cn1`, the growth was 19.9% in the test with HCT-15 colon; 2.92% (active) in the test with HT29 colon; 9.21% (active) with SNB-75 CNS; 37% in the test with SNB-19 CNS; 18.2% with U251 CNS; 18.3% in the test on PC-3 prostate. Besides, the growth was -59.8% (active) in the test on SK-MEL-5 melanoma; 6.74% (active) with UACC-62 melanoma; 15.2% in the test on LOX IMVI melanoma; 17.8% with SK-MEL-28 melanoma; 30.3% in the test on EKVX NSCLC; 52.2% in the test on SN12C renal. Moreover, the growth in the test on UO-31 renal is 10.7%; in the test with TK-10 renal it was 18.3%; with ACHN renal, 31.6%; in the test on CAKI-1 renal, 25.2%; with A498 renal it was 18.3%; in the test on CCRF-CEM leukemia, 23.4%. The growth in the test with MOLT-4 leukemia was 7.19% (active).
With `CO[C@@H](C(=O)N1Cc2[nH]nc(NC(=O)c3ccc(N4CCN(C)CC4)cc3)c2C1)c1ccccc1`, the growth with HCT-15 colon was 74.2%; in the test on HT29 colon, -34.7% (active); with SNB-75 CNS, -85.5% (active); in the test on SNB-19 CNS it was 28.3%; in the test on U251 CNS, 16%; in the test on PC-3 prostate, 26.5%. Moreover, the growth in the test with SK-MEL-5 melanoma was -20.5% (active); with UACC-62 melanoma it was 30.6%; in the test with LOX IMVI melanoma, -89% (active); with SK-MEL-28 melanoma, 45.5%; with EKVX NSCLC, 59.3%; in the test on SN12C renal, 26.8%. The growth in the test with UO-31 renal was 50.7%; with TK-10 renal, 9.33% (active); with ACHN renal, 41.9%; in the test with CAKI-1 renal, 17.3%; in the test on A498 renal, -37% (active); in the test on CCRF-CEM leukemia it was 51.5%. Further, the growth in the test on MOLT-4 leukemia was 31%.
Regarding `Cn1cc(-c2ncnc3ccc(-c4cnc(Cl)c(NS(C)(=O)=O)c4)cc23)c2ccccc21`, the growth with HCT-15 colon was 13.2%; with HT29 colon, 11.7%; in the test with SNB-75 CNS, -14.9% (active); in the test on SNB-19 CNS it was 27.7%; in the test with U251 CNS, 24.4%; in the test on PC-3 prostate, 20.1%. Besides, the growth was -14.6% (active) in the test on SK-MEL-5 melanoma; -18.8% (active) in the test with UACC-62 melanoma; 9.88% (active) with LOX IMVI melanoma; 0.439% (active) in the test with SK-MEL-28 melanoma; 11.7% with EKVX NSCLC; 21.7% in the test with SN12C renal. Moreover, the growth was -5.34% (active) in the test with UO-31 renal; -1.34% (active) in the test on TK-10 renal; 13.3% with ACHN renal; 10.6% in the test with CAKI-1 renal; -42.7% (active) in the test with A498 renal; 23.9% in the test with CCRF-CEM leukemia. Also, the growth with MOLT-4 leukemia was 7.73% (active).
For `COc1ccc(COc2cc3oc(=O)c4cc(C(C)O)ccc4c3cc2OC)cc1` (centres undefined), the growth is 36.6% in the test on HCT-15 colon; 30.1% in the test with HT29 colon; 13.7% in the test on SNB-75 CNS; 31.9% in the test on SNB-19 CNS; 46.5% in the test on U251 CNS; 53% in the test on PC-3 prostate. Besides, the growth with SK-MEL-5 melanoma was 56.3%; in the test on UACC-62 melanoma, 50.4%; in the test with LOX IMVI melanoma it was 76.3%; with SK-MEL-28 melanoma it was 56.3%; with EKVX NSCLC it was 68.9%; with SN12C renal it was 68.5%. The growth in the test with UO-31 renal was 64.5%; with TK-10 renal, 73.5%; with ACHN renal, 48.4%; in the test with CAKI-1 renal, 55.9%; in the test with A498 renal, 84.6%; with MOLT-4 leukemia, 54.5%.
Take `COc1cccc(Nc2ncnn3ccc(CN4CC[C@@H](N)[C@H](O)C4)c23)c1`: the growth was 28.7% with HCT-15 colon; 27.1% in the test with HT29 colon; -44.6% (active) in the test with SNB-75 CNS; 43.1% in the test on SNB-19 CNS; 63.2% in the test with U251 CNS; 56.3% with PC-3 prostate. Besides, the growth was 76.2% in the test on SK-MEL-5 melanoma; 93.4% in the test with UACC-62 melanoma; 35.3% in the test on LOX IMVI melanoma; 89.7% with SK-MEL-28 melanoma; 23.8% with EKVX NSCLC; 18.9% with SN12C renal. Moreover, the growth in the test on UO-31 renal was -34.3% (active); with TK-10 renal it was -35.3% (active); with ACHN renal it was 2.8% (active); in the test with CAKI-1 renal, -13.5% (active); with A498 renal, -38.1% (active); in the test on MOLT-4 leukemia it was 17.6%.
Take `O=C(CNc1nc(-c2ccc(Cl)cc2)cs1)Nc1ccc(-c2nc3ccccc3s2)cc1`: the growth in the test on HCT-15 colon is 110%; with HT29 colon, 108%; with SNB-75 CNS it was 77.8%; with SNB-19 CNS, 98.2%; in the test with U251 CNS, 91.6%; in the test with PC-3 prostate it was 90.7%. In addition, the growth was 87.7% in the test with SK-MEL-5 melanoma; 91.9% in the test with UACC-62 melanoma; 95.6% with LOX IMVI melanoma; 111% in the test on SK-MEL-28 melanoma; 102% with EKVX NSCLC; 101% in the test on SN12C renal. Moreover, the growth was 75% with UO-31 renal; 66.5% in the test on TK-10 renal; 105% with ACHN renal; 94.2% with CAKI-1 renal; 102% with A498 renal; 92.7% with MOLT-4 leukemia.
